Here are results for five compounds from PubChem BioAssay.

Where “and” joins values, the source holds several entries; their conditions need not be identical. Identical values can stand only once. Results filed as inconclusive are left out. Calls of active or inactive are those of the source.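 How the source made its calls, unless noted: active means normalized viability below 100% at a tested concentration; inactive means the rest.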

Assay [1] in a line: viability loss in pontine glioma line – cell-based, SU-DIPG-XXV, MIPE5.0, CellTiter-Glo, qHTS, dose response (AID 1347065; cut-off not given, nearly all actives have AC50 up to about 26 µM;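 further: cells exposed to compound for 48 hours before ATP readout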). The following applies: CellTiter-Glo ATP luminescence. Background: ATP-based viability assays read luminescence as a measure of living cells.
The nature of assay [2]: growth inhibition of DIPG cells – cell-based, MIPE4.0 library, CellTiter-Glo luminescence, qHTS (AID 1347066; cut-off not given, nearly all actives have AC50 up to about 30 µM;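 further: cells exposed to compound for 48 hours before readout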). The following applies: SU-DIPG-VI viability, CellTiter-Glo ATP luminescence.
Assay [3] in a line: JHH-DIPG-1 glioma cell viability, MIPE5.0 library, CellTiter-Glo luminescence, qHTS (AID 1347067; cut-off not given, nearly all actives have AC50 up to about 26 µM;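 further: cells exposed to compound for 48 hours before readout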). The following applies: JHH-DIPG-1 glioma viability, CellTiter-Glo ATP luminescence.
Assay [4] can be described thus: growth inhibition of DIPG cells – cell-based, MIPE5.0 library, qHTS (AID 1347068; cut-off not given, nearly all actives have IC50 up to about 30 µM;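 on IC50: cells exposed to compound for 48 hours before viability readout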). The following applies: SU-DIPG-XXV viability. In general terms: In qHTS, concentration-response curves come from the screen itself.
The nature of assay [5]: viability loss with induced miR-34 in A549 – imaging, A549 dox-inducible miR-34, nuclei and caspase counts, primary screen (AID 1347080;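 active means compounds whose cell count with miR-34 switched on is under 0.7 times the count with it off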). As to conditions: A549 miR-34 inducible, Hoechst nuclei count, 48 h.
A short description of assay [6]: MELAS cybrid and Rieske KO viability enhancers – cell-based, MELAS cybrids, Rieske KO mouse fibroblasts, CellTiter-Glo, primary screen (AID 1508586;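 active means mean z-score across replicates of 1.96 or higher in either the MELAS or the Rieske mutant cell line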;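 further: z relative to plate mean and SD of compound and empty wells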). The following applies: low glucose.
A short description of assay [7]: blockers of cellular phospholipid synthesis – cell-based, LOPAC library, screen 4, primary screen (AID 1347384; call rule not given here). As to conditions: animal cells, phospholipid biosynthesis inhibition screen; at 10 µM.
Assay [8] can be described thus: compounds altering HSF1 focus formation in cells – imaging, Selleck Cancer Library (AID 1347162; in the data active means plate-normalised HSF1 focus index below about 0.46). As to conditions: human cells, HSF1 nuclear foci imaging, at 10 µM; SSMD: measured here: HSF1 foci SSMD mean; cell count: measured here: cell number; plate-normalised HSF1 focus index: stronger effect = lower value.
Assay [9] in a line: drug combination growth inhibition, ovarian cancer – cell-based, oncology-focused library, rucaparib conditional, profiling panel (AID 1508598). As to conditions: patient-derived ovarian cancer cells, CellTiter-Glo viability, 144 h, stronger effect = lower value.
The mark [10] stands for this setting: stronger effect = lower value, cell number ratio, induced over uninduced.
[11] abbreviates: measured here: relative caspase fold change +Dox/-Dox.
Setting [12] is: measured here: total cells with miR-34 induction, stronger effect = lower value.
The mark [13] stands for this setting: measured here: total cells without miR-34 induction.
[14] abbreviates: MELAS cybrid survival, CellTiter-Glo 48 h, stronger effect = higher value.
[15] abbreviates: Rieske KO mouse fibroblast survival, CellTiter-Glo 72 h.

In the case of `Cc1cnc(C(=O)O)c[n+]1[O-]`, the result in assay [1], in [2], in assay [3] and in assay [4] was inactive. Moreover, the fold change is 0.836 (inactive) and 0.829 (inactive) in [5] (setting [10]); 0.776 and 1.63 in assay [5] (setting [11]). Further, the cell count in assay [5] (setting [12]) was 6980 and 9220; in assay [5] (setting [13]), 8340 and 11100. Also, the z-score in assay [6] (setting [14]) was 0.0931 (inactive) and 0.196 (inactive) and -0.0621 (inactive); in assay [6] (setting [15]), -1.45 and -0.0767 and -0.000299.
In the case of `CCOc1cc(CC(=O)N[C@@H](CC(C)C)c2ccccc2N2CCCCC2)ccc1C(=O)O`, the compound was called inactive in assay [1], in assay [2], in assay [3] and in [4]. Moreover, the fold change in assay [5] (setting [10]) is 0.924 (inactive) and 0.888 (inactive) and 0.976 (inactive); in assay [5] (setting [11]), 0.881 and 1.49 and 4.38. Besides, the cell count is 8510 and 8490 and 12000 in assay [5] (setting [12]); 9210 and 9560 and 12300 in [5] (setting [13]). In addition, the z-score in assay [6] (setting [14]) is -0.407 (inactive); in assay [6] (setting [15]) it was 0.416.
What is called AC50 is the concentration giving half of the maximal activity seen. As a reminder, the IC50 is the concentration that gives 50% inhibition. Turning to `O=C(Nc1ccc([N+](=O)[O-])cc1Cl)c1cc(Cl)ccc1O`, the results for the AC50 in [1], in assay [2] and in [3] were 1.18 µM (active), 0.59 µM (active) and 0.833 µM (active), respectively. In assay [4], the half-inhibitory concentration (IC50) is 1.32 µM (active). The fold change in [5] (setting [10]) is 0.851 (inactive) and 1.03 (inactive) and 1.1 (inactive); in [5] (setting [11]) it was 0.641 and 1.64 and 2.16. Further, the cell count in [5] (setting [12]) was 1500 and 2060 and 8890; in [5] (setting [13]) it was 1770 and 2000 and 8060. Further, in assay [7], the compound was called active. The z-score in [6] (setting [14]) was -1.03 (inactive); in assay [6] (setting [15]), -0.036.
As to `C[C@@H]1CN(c2c(F)c(N)c3c(=O)c(C(=O)O)cn(C4CC4)c3c2F)C[C@H](C)N1`, the outcome in [1], in [2], in assay [3] and in [4] was inactive. Also, the figures for the fold change in assay [5] (setting [10]) and in assay [5] (setting [11]) were 0.881 (inactive) and 1.37, respectively. For the same compound, the results for the cell count in assay [5] (setting [12]) and in [5] (setting [13]) were 9500 and 10800, respectively. Moreover, the z-score in assay [6] (setting [14]) was -0.149 (inactive) and 0.182 (inactive); in [6] (setting [15]), -0.511 and -0.3.
As a reminder, the viability is a read-out of living cells in per cent, often relative to untreated cells. `COc1cc2c(Nc3ccc(Br)cc3F)ncnc2cc1OCC1CCN(C)CC1`: the half-maximal activity concentration (AC50) was 14.8 µM (active) in assay [1], 20.9 µM (active) in assay [2] and 20.9 µM (active) in assay [3]. Moreover, the IC50 in assay [4] is 26.3 µM (active). The fold change is 0.896 (inactive) in assay [5] (setting [10]) and 1.03 in assay [5] (setting [11]). Besides, the cell count in assay [5] (setting [12]) amounted to 1750; in assay [5] (setting [13]) it was 1950; in [8], 4710. The SSMD in [8] is -3.85. In addition, in assay [8], the plate-normalised HSF1 focus index was 0.799 (inactive). The z-score in assay [6] (setting [14]) is -0.0745 (inactive); in assay [6] (setting [15]), -0.742. For the same compound, the viability is 108% (inactive) in assay [9] (at 0.000305 µM, OCI-C5x cells, with rucaparib 10 µM, 100% = cells with rucaparib alone); 109% (inactive) in assay [9] (at 0.000305 µM, OCI-C5x cells, without rucaparib); 82.1% (active) in assay [9] (at 0.000305 µM, OCI-P5x cells, with rucaparib 20 µM, 100% = cells with rucaparib alone); 95.9% (active) in assay [9] (at 0.000305 µM, OCI-P5x cells, without rucaparib); 103% (inactive) in assay [9] (at 0.00122 µM, OCI-C5x cells, with rucaparib 10 µM, 100% = cells with rucaparib alone); 106% (inactive) in assay [9] (at 0.00122 µM, OCI-C5x cells, without rucaparib). Moreover, the viability is 92.5% (active) in assay [9] (at 0.00122 µM, OCI-P5x cells, with rucaparib 20 µM, 100% = cells with rucaparib alone); 100% (inactive) in [9] (at 0.00122 µM, OCI-P5x cells, without rucaparib); 122% (inactive) in assay [9] (at 0.00488 µM, OCI-C5x cells, with rucaparib 10 µM, 100% = cells with rucaparib alone); 111% (inactive) in [9] (at 0.00488 µM, OCI-C5x cells, without rucaparib); 87.8% (active) in assay [9] (at 0.00488 µM, OCI-P5x cells, with rucaparib 20 µM, 100% = cells with rucaparib alone); 104% (inactive) in assay [9] (at 0.00488 µM, OCI-P5x cells, without rucaparib). Also, the viability was 110% (inactive) in assay [9] (at 0.0195 µM, OCI-C5x cells, with rucaparib 10 µM, 100% = cells with rucaparib alone); 118% (inactive) in [9] (at 0.0195 µM, OCI-C5x cells, without rucaparib); 90.3% (active) in assay [9] (at 0.0195 µM, OCI-P5x cells, with rucaparib 20 µM, 100% = cells with rucaparib alone); 112% (inactive) in [9] (at 0.0195 µM, OCI-P5x cells, without rucaparib); 111% (inactive) in assay [9] (at 0.0781 µM, OCI-C5x cells, with rucaparib 10 µM, 100% = cells with rucaparib alone); 118% (inactive) in assay [9] (at 0.0781 µM, OCI-C5x cells, without rucaparib). Also, the viability is 88% (active) in assay [9] (at 0.0781 µM, OCI-P5x cells, with rucaparib 20 µM, 100% = cells with rucaparib alone); 101% (inactive) in assay [9] (at 0.0781 µM, OCI-P5x cells, without rucaparib); 112% (inactive) in [9] (at 0.313 µM, OCI-C5x cells, with rucaparib 10 µM, 100% = cells with rucaparib alone); 113% (inactive) in assay [9] (at 0.313 µM, OCI-C5x cells, without rucaparib); 83.3% (active) in [9] (at 0.313 µM, OCI-P5x cells, with rucaparib 20 µM, 100% = cells with rucaparib alone); 103% (inactive) in assay [9] (at 0.313 µM, OCI-P5x cells, without rucaparib). The viability is 111% (inactive) in [9] (at 1.25 µM, OCI-C5x cells, with rucaparib 10 µM, 100% = cells with rucaparib alone); 116% (inactive) in assay [9] (at 1.25 µM, OCI-C5x cells, without rucaparib); 78.7% (active) in assay [9] (at 1.25 µM, OCI-P5x cells, with rucaparib 20 µM, 100% = cells with rucaparib alone); 102% (inactive) in assay [9] (at 1.25 µM, OCI-P5x cells, without rucaparib); 55.4% (active) in assay [9] (at 5 µM, OCI-C5x cells, with rucaparib 10 µM, 100% = cells with rucaparib alone); 51.8% (active) in assay [9] (at 5 µM, OCI-C5x cells, without rucaparib). For the same compound, the viability in assay [9] (at 5 µM, OCI-P5x cells, with rucaparib 20 µM, 100% = cells with rucaparib alone) was 43.9% (active); in [9] (at 5 µM, OCI-P5x cells, without rucaparib), 78.9% (active).
